Bioassay records as filed in PubChem.
Rows were chosen to be rich in hits. Some 19% of all compounds tested hit in one or more screens of this group.
TDP1 cell CPT: qHTS for Inhibitors of human tyrosyl-DNA phosphodiesterase 1 (TDP1): qHTS in cells in presence of CPT; 420,000 compounds, 12% hits; chicken DT40 Tdp1-/-;hTDP1 cells + 20 nM CPT, ATP luminescence, 48 h; Potency, µM (highest dose often 46.2 µM), actives largely listed as inhibitors; AID 686979, 2013; further: nearly all actives have a fitted effect of over 55% in size
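Chicken DT40 Tdp1-/- cells stably complemented with human TDP1 were seeded at 400 cells/well in medium containing 20 nM camptothecin, exposed to pin-transferred compounds, and grown at 37 °C for at least 48 hr. Viability was read as ATP luminescence.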
DT40 TDP1 no CPT: qHTS for Inhibitors of human tyrosyl-DNA phosphodiesterase 1 (TDP1): qHTS in cells in absence of CPT | AID 686978, 2013 | Potency, µM (doses to about 46.2 µM), hits mostly inhibitors | DT40 Tdp1-/- hTDP1 cells, no CPT, ATP luminescence, 48 h | 420,000 compounds, 15% hits; further: nearly all actives have a fitted effect of over 55% in size
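Chicken DT40 Tdp1-/- cells complemented with human TDP1, screened without camptothecin (DMSO vehicle only), 400 cells/well. Compounds pin-transferred, cells incubated at 37 °C for at least 48 hr. Growth read as ATP-dependent luminescence (CellTiter-Glo, 30 min at RT).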
IL1B secr inh: qHTS for Inhibitors of Inflammasome Signaling: IL-1-beta AlphaLISA Primary Screen; THP-1 LPS/ATP IL-1B secretion, AlphaLISA, 16 h; active compounds read low; activity change, % at 57.5 µM; 360,000 compounds, 4.7% hits; AID 743279, 2014; in the data active means activity change below about -50%; inconclusive means mostly about -30% to -49%
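Secreted IL-1B measured by AlphaLISA bead assay after 16 h compound exposure of THP-1 cells; compounds (final up to 57.5 uM) added 1 h before LPS (250 ng/mL) and ATP (1.25 mM) stimulation; lower signal means less secretion.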
ELG1 repair inh: qHTS screen for small molecules that inhibit ELG1-dependent DNA repair in human embryonic kidney (HEK293T) cells expressing luciferase-tagged ELG1; Potency, µM (doses to about 46.1 µM), actives largely listed as inhibitors; 330,000 compounds, 2.3% hits; HEK293T ELG1-luciferase reporter, luminescence, 16 h; DNA damage induced by 5-fluorouridine; further: nearly all actives have a fitted effect of over 55% in size
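Luminescence from the luciferase reporter, measured 30 min after ONE-Glo reagent at room temperature, was the read-out. Beforehand, 2,000 cells per well were exposed for 16 hr at 37 °C to 5-fluorouridine together with compound or vehicle.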
TDP1 block: qHTS Assay for Inhibitors of Tyrosyl-DNA Phosphodiesterase (TDP1). recombinant TDP1, AlphaScreen DNA substrate cleavage. Potency, µM (highest dose often 130 µM), most hits filed as inhibitors. 350,000 compounds, 0.28% hits; further: nearly all actives have a fitted effect of over 40% in size
Target sequence (Q9NUW8 whole entry, looked up): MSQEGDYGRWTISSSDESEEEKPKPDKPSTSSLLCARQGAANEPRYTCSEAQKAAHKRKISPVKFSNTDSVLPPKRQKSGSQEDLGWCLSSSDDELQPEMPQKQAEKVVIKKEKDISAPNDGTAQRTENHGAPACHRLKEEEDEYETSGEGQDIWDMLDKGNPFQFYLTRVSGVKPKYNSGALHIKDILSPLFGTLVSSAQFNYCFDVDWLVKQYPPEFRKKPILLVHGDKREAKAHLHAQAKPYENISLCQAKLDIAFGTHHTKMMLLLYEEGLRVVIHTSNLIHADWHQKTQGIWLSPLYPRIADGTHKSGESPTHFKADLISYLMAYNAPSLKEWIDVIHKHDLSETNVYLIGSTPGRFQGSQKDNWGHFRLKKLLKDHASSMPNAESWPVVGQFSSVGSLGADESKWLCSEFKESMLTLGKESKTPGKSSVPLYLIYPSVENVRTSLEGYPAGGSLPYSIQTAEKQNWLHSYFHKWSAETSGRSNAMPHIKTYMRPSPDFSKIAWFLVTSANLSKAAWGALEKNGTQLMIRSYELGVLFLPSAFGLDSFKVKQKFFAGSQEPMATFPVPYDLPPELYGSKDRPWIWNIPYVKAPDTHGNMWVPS
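Compounds were preincubated with Tdp1 (1 nM final) for 15 min at room temperature before substrate (15 nM final) started a 5 min reaction; beads (10 ug/ml final) were then added for 10 min before AlphaScreen detection.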
Giardia killer: Small Molecules that selectively kill Giardia lamblia: qHTS; 340,000 compounds, 0.15% hits; activity change, % at 7.66 µM, hits read low; AID 540267, 2011; Giardia lamblia trophozoite viability; in the data active means activity change below about -80%; inconclusive means between about -30% and that limit;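 further: parasites exposed to compound for two days anaerobically before the ATP read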
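Luminescent ATP signal served as the viability read-out, measured 15-30 min after adding ATP detection reagent to trophozoites that had been incubated with compounds for 48 hrs at 37 deg C anaerobically at 100 cells/well.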
Numbers stand for hits; . = inactive; ? = inconclusive; / = no result given; ! = repeats disagree; [ ] = dose if it differs, or a comment. Unless noted, the call rests on the fitted dose curve; in most records, active means well fitted curve in the direction sought with a large enough effect; inconclusive means small, poorly fitted or top-dose-only effect, or another doubt; inactive means no such curve, though single readings can be large; an effect the other way counts as inactive or inconclusive.

SMILES | TDP1 cell CPT | DT40 TDP1 no CPT | IL1B secr inh | ELG1 repair inh | TDP1 block | Giardia killer
Cc1ccc(Cn2c(NCCCn3ccnc3)nc3c2c(=O)n(C)c(=O)n3C)cc1 | ? | ? | . | . | . | .
Cc1cnc(C)c(Nc2nc(C(N)Cc3ccc(C(F)(F)F)cc3)cs2)n1 (stereo not given) | 12µM | 12µM | ? | / | / | /
Cc1ccc(C[N+](C)(C)C)o1 | ? | . | / | / | . | /
CCOC(=O)C1(CCc2ccccc2)CCN(C2CCSCC2)CC1 | 8.2µM | 6.51µM | . | . | . | .
COc1cc2c(cc1O)-c1c(O)c(OC)cc3c1[C@H](C2)N(C)CC3 | . | ? | / | / | . | /
Cc1ccc(OCC(=O)N2CCCC(N3CCN(c4ccc(F)cc4)CC3)C2)cc1 (stereo not given) | ? | ? | . | . | . | .
O=C(c1ccccc1)N1CCC2(CC1)OCCO2 | . | . | . | . | . | .
COC(=O)C1=C(c2ccc(F)cc2OCc2ccccc2)C[C@@H]2CC[C@H]1N2C(=O)NCc1cc(C)oc1C(F)(F)F | 21µM | ? | . | ? | . | .
N[C@H](CCCP(=O)(O)O)C(=O)O | . | . | / | / | . | /
CC[C@H](C)[C@H]1O[C@]2(C=C[C@@H]1C)C[C@@H]1C[C@@H](C/C=C(\C)[C@@H](O[C@H]3C[C@H](OC)[C@@H](O[C@H]4C[C@H](OC)[C@@H](O)[C@H](C)O4)[C@H](C)O3)[C@@H](C)/C=C/C=C3\CO[C@@H]4[C@H](O)C(C)=C[C@@H](C(=O)O1)[C@]34O)O2 | ? | 16µM | / | / | / | /
COP(=O)(OC)c1nc(-c2cccc3ccccc23)oc1N1CCOCC1 | . | 18µM | . | . | . | .
Fc1cccc(-c2ccc3c(c2)CN(C(=S)NCCc2ccccc2)Cc2cnnn2-3)c1 | ? | ? | -57.4 | / | / | /
O=C(CNC(=O)c1cccs1)OCC(=O)c1ccc([N+](=O)[O-])cc1 | 16.4µM | ? | -88.7 | . | . | .
NC(Cn1ccc(=O)[nH]c1=O)C(=O)O (stereo not given) | / | / | / | / | . | /
COP(=O)(OC)C1(O)C(=O)Nc2ccc(Br)cc21 (stereo not given) | 16µM | ? | . | . | . | .
Cc1cccc(-n2c(/C=C/c3ccccc3O)nc3ccccc3c2=O)c1 | ? | ? | / | / | .[2.28 µM] | /
Cc1ccsc1C(=O)C1CCCN(Cc2cccn2-c2ccccn2)C1 (stereo not given) | 20.6µM | ? | . | . | . | .
COC(=O)C1=C(c2cccc(OCc3ccccc3)c2)C[C@@H]2CC[C@H]1N2C(=O)NCc1ccc(F)cc1 | ? | ? | . | . | . | .
Cc1nc2cc(-c3ccc(Cl)cc3)nn2c(C)c1CCC(=O)N1CCC2(CC1)OCCO2 | 23.1µM | 20.6µM | . | / | / | .
COc1ccc(NC(=O)c2ccco2)cc1NC(=O)COc1cccc(C)c1C | ? | ? | / | / | . | /
O=C(/C=C/c1ccc(F)cc1)NNC(=O)CCN1CCN(Cc2ccccc2)CC1 | . | ? | . | . | . | .
CCC(C)C(=O)OC1C(O)C2C(CN3CC(C)CCC3[C@]2(C)O)C2C[C@]34O[C@@]5(O)C(OC(=O)C(C)(O)CC)CCC3(C)C5C(OC(C)=O)C(OC(C)=O)C4[C@@]21O (stereo not given in full) | . | . | / | / | . | /
CC(C)[C@@]1(NC(=O)[C@H]2CC3c4cccc5[nH]cc(c45)C[C@H]3N(C)C2)O[C@@]2(O)C3CCCN3C(=O)[C@@H](Cc3ccccc3)N2C1=O (stereo not given in full) | 15µM | 15µM | / | / | . | /
O=[N+]([O-])c1ccc(N2CCCC(C(F)(F)F)C2)c2ccncc12 (stereo not given) | 13µM | 9.2µM | . | . | . | .
Nc1c(C(=O)OCc2ccccc2)c2nc3ccccc3nc2n1Cc1cccs1 | ? | ? | -90 | 21µM | . | .
SMILES | TDP1 cell CPT | DT40 TDP1 no CPT | IL1B secr inh | ELG1 repair inh | TDP1 block | Giardia killer
O=C(C(=O)N1CCOCC1)c1cn(CCCOc2ccccc2)c2ccccc12 | . | ? | . | . | . | .
COc1ccc(OCC(=O)N2CCCC(N3CCN(c4ccccc4C)CC3)C2)cc1 (stereo not given) | 16µM | 21µM | . | ? | . | .
C=C1C(=O)O[C@@H]2C[C@@H](C)[C@H]3C=CC(=O)[C@]3(O)C[C@@H]12 | 4.6µM | 4.6µM | -99 | . | . | .
CCOC(=O)c1ccc(S(=O)(=O)n2c(=O)oc3ccccc32)cc1 | ? | . | . | . | . | .
CCCCN1C(=O)/C(=C\c2ccco2)C(=O)N(CCc2ccccc2)C1=O | ? | . | . | . | . | .
Cn1cc([N+](=O)[O-])c(C(=O)Nc2ccc3c(C(F)(F)F)cc(=O)oc3c2)n1 | . | . | -95.0 | . | . | .
COc1nc2ccccc2nc1N1CC1 | 0.92µM | 1.64µM | . | / | / | /
Cn1c2c(c3ccccc31)CCNCC2 | / | / | / | / | . | /
CCOC(=O)c1ncn2c1[C@H]1CCCN1C(=O)c1cc(OC)ccc1-2 | ? | ? | / | / | . | /
COC(=O)C1=C(c2ccc(OCc3ccccc3)cc2)C[C@@H]2CC[C@H]1N2C(=O)NCc1ccc(OC)c(OC)c1 | 18.4µM | 23.1µM | . | ? | . | .
COC(=O)[C@@H]1C[C@H]1[C@@H](NP(=O)(c1ccccc1)c1ccccc1)c1ccccc1 | 21µM | ? | . | ? | . | .
CN1CCN(c2ccccc2NC(=O)c2ccc(-c3ccc(Cl)c(Cl)c3)o2)CC1 | 18.4µM | ? | -77.7 | . | . | .
Cc1ccc(-c2nc3ccccc3c(=O)n2-c2ccc(O)cc2)cc1 | 2.59µM | 4.11µM | . | . | . | .
Cc1ccc(C(=O)NC2CC3CCC(C2)N3)cc1 (stereo not given) | . | . | ? | . | . | .
CC(C)C[C@@H]1CN(CCCC[C@H]2CNC(=O)C(=O)N2CCC2CCCCC2)C(=O)C(=O)N1CCC1CCCCC1 | . | . | . | / | / | /
CC(C)c1ccc(OCC(=O)Nc2cc(-c3nc4ncccc4o3)ccc2Cl)cc1 | ? | 6.51µM | / | / | . | /
COC(=O)C1=C(c2ccccc2)C[C@@H]2CC[C@H]1N2C(=O)NCc1ccccc1 | . | . | . | / | / | .
